Bioassay records as filed in PubChem.
Only some compounds are listed: those with a hit (about 7.5% of all), similar ones and a draw of the others.
ELG1 genotoxic = genotoxicity induction in ELG1-luciferase HEK293T cells. HEK293T ELG1-luciferase reporter, luminescence, 16 h. 330,000 compounds, 1.3% hits. Potency, µM (titrated, usually from 46 µM), inactives show at the top dose activity change, positive = activation, hits mostly activators; note: % of control where 0% means no effect; nearly all actives have a fitted effect of over 60% in size
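Reporter readout depends on ELG1 protein level, which increases with genetic stress. After 16 hr compound exposure at 37 °C, luciferase activity was quantified using ONE-Glo.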
NPC1 promoter act = NPC1 promoter activation. Huh7 NPC1 promoter luciferase reporter, 24 h. Potency, µM (top dose mostly 9.22 µM), for inactives: top-dose activation, most hits filed as activators. 320,000 compounds, 2.4% hits. AID 485313; note: % of control where 0% means no effect; nearly all actives have a fitted effect of over 60% in size
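In 1536-well qHTS, Huh7 cells harboring an NPC1 promoter–luciferase construct received compound for 24 h; activation was quantified by luminescence following luciferase reagent addition.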
FLuc modulator = inhibits or activates purified firefly luciferase, miR-21 counter-screen | 360,000 compounds, 6.9% hits | P08659 | AID 588342 | Potency, µM (series often up to 57.5 µM), without a hit: at the top dose activity change, negative = inhibition, hits mostly inhibitors | purified FLuc, Km substrates, luminescence inhibition;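 note: plate controls were vehicle for no effect and reference inhibitor for full effect; nearly all actives have a fitted effect of over 55% in size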
Target sequence (P08659 whole entry, looked up): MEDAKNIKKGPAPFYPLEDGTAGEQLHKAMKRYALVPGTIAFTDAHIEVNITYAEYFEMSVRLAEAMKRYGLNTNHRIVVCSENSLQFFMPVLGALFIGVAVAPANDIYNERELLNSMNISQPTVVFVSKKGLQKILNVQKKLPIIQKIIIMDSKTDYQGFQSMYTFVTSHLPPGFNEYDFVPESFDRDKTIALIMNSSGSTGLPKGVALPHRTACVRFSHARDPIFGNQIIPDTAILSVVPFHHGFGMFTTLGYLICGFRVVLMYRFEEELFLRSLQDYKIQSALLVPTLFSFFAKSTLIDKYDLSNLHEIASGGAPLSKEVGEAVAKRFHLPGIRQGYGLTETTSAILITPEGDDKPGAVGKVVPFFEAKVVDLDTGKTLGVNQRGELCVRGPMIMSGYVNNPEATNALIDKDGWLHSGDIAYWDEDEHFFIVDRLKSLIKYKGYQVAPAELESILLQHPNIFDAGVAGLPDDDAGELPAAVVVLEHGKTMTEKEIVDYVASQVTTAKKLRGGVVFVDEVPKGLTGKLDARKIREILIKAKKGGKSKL
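Purified P. pyralis luciferase (10nM final) with 10uM D-luciferin and 10uM ATP (Km levels) in 50mM Tris acetate pH 7.5, 10mM Mg acetate, 0.01% Tween-20, 0.05% BSA; qHTS 6-point titration, ~60 µM downward; luminescence read.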
Luc counter = blocks Kinase-Glo luciferase, a counter-screen artifact; Q27757; Kinase-Glo luciferase, ATP luminescence, 8 min; Potency, µM (highest dose often 38.3 µM), inactives show top-dose activity change, negative = inhibition, usual class: inhibitors; 200,000 compounds, 0.28% hits; note: % is set by controls: 0 for no effect and ±100 for the full control effect; nearly all actives have a fitted effect of over 60% in size
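Compound is pinned into ATP-containing buffer (10 uM ATP, imidazole pH 7.2, 7 mM MgCl2). Kinase-Glo luciferase reagent is then added. Light output is recorded following an 8-min room-temperature incubation.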
SMN2 splice up = SMN2 splice variant enhancement. HEK293 SMN2-luciferase splicing reporter, luminescence, 30-36 h. Potency, µM (doses to about 46.1 µM), inactives show top-dose activity change, positive = activation, hits mostly activators. 210,000 compounds, 2.8% hits. AID 1458; note: % of control where 0% means no effect; nearly all actives have a fitted effect of over 55% in size
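qHTS luciferase splicing reporter: luminescence rises when SMN2 exon 7 is included in transfected HEK293 cells. Compound exposure lasted 30-36 h at 37C, with 4.5 mM final sodium butyrate as control, followed by a ONE-Glo read.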
Rab9 prom act = activators of Rab9 promoter; Potency, µM (titrated, usually from 9.22 µM), inactives show at the top dose activation, negative = inhibition, actives largely listed as activators; Huh7 Rab9 promoter-luciferase reporter, luminescence, 24 h; AID 485297; 320,000 compounds, 2.8% hits; note: % of control where 0% means no effect; nearly all actives have a fitted effect of over 60% in size
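Luminescence from Amplite-detected luciferase (10 minutes, ambient) reports Rab9 promoter activation. Before that, stable Rab9-luciferase Huh7 cells (1500/well, reduced-serum OP-MEM I plus 10% FBS) were exposed to compound for 24 hours at 37C.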
The depositor's hits bear a star; ? = inconclusive; . = not tested or not shown; [ ] = another dose, or the depositor's remark. Calls come from the whole dose curve; as a rule, active = well fitted curve in the direction sought with a large enough effect; inconclusive = small, poorly fitted or top-dose-only effect, or another doubt; inactive = no such curve, though single readings can be large; an effect the other way counts as inactive or inconclusive. Potency is the fitted concentration of half-maximal effect.

SMILES	ELG1 genotoxic	NPC1 promoter act	FLuc modulator	Luc counter	SMN2 splice up	Rab9 prom act
O=C(NCCc1ccccc1)c1ccco1	?	?	?	-6.5%	12.6µM*	?
COc1ccc(O)c(/C=C(\C#N)C(=O)Nc2cccnc2)c1	?	8.3%	4.78µM*	-3.9%	5.2%	21.5%
COc1ccccc1-c1nc2ccccc2nc1-c1ccccc1OC	-1.5%	-2.1%	0.8%	0.7%	1.3%	-11.4%
Cc1ccc2sc(-c3ccc(NC(=O)/C=C\C(=O)O)cc3)nc2c1	?	?	0.953µM*	-4.1%	7.08µM*	2.82µM*
COc1ccc(NC(=O)Nc2ccc(F)cc2F)cc1	?	2.24µM*	5.36µM*	-6.3%	20µM*	2.82µM*
CCCN1C(=O)C(Cc2nc3ccccc3c(=O)n2CC)c2cc(Br)ccc21 (stereo unspecified)	.	.	-0.2%	.	13.0%	.
Cc1cc(NC(=O)CSCC(=O)Nc2nc3ccc(F)cc3s2)no1	0.9%	4.1%	-16.8%	.	.	-5.7%
C=CCSC1=N/C(=C\c2ccc(C(=O)O)cc2)C(=O)S1	1.3%	0.4%	10.7µM*	-1.5%	16.9%	0.0%
CC1CC(C)CN(CC(=O)N2CCOCC2)C1 (stereo unspecified)	-0.6%	-2.1%	-0.3%	-0.7%	2.1%	?
Cc1ccc(C(=O)N/N=C\C=C\c2ccc(Br)cc2)cn1	0.8%	-3.0%	-13.5%	-0.6%	-26.7%	-0.1%
CC(C)(C)NC(=O)CSc1ncccc1-c1nc2ccccc2[nH]1	8.1%	2.6%	23.9µM*	.	.	-0.6%
O=C(/C=C/c1ccccc1Cl)NC1CCS(=O)(=O)C1 (stereo unspecified)	4.5%	-3.0%	-2.1%	-0.6%	.	-4.3%
CCc1cccc(C)c1NC(=O)c1cnn(-c2ccc(OC)cc2)c1C1CCN(C(=O)OC(C)(C)C)CC1	.	.	-0.8%	.	.	.
O=C(CNC(=O)c1ccco1)Nc1ccncc1	3.5%	-2.0%	-1.0%	.	.	-1.8%
CC(C)(C)c1ccc(C2(C)NC(=O)NC2=O)cc1 (stereo unspecified)	-2.4%	1.4%	0.2%	.	.	-4.2%
O=C(Nc1ccccc1)Nc1csc2ccccc12	16.6%	?	12µM*	.	.	?
CCc1ccccc1NC(=O)Nc1ccsc1C(=O)OC	2.9%	-5.1%	?	.	.	0.9%
CCN(CC(=O)NCc1ccc(Cl)cc1)C(=O)COc1ccc(Cl)cc1Br	-0.5%	-3.7%	0.9%	.	.	-1.2%
O=C(N/N=C/c1c[nH]c2ccccc12)c1cccc(Cl)c1	13.9%	?	21.3µM*	.	.	?
CCc1ccc(CNC(=O)CN2C(=O)CSc3c2c(C)nn3-c2ccccc2)cc1	.	.	-4.1%	.	.	.
O=C(c1ccc(-c2ccccc2)cc1)C1CCCN(C(=O)c2ccncc2)C1 (stereo unspecified)	3.6%	-2.1%	-1.3%	-3.7%	.	-1.6%
O=C(O)CCCn1c(O)c(C=C2N=c3ccccc3=N2)sc1=S	10.7%	-9.8%	6.01µM*	.	.	-5.1%
Cc1noc(C)c1COc1cccc(C(=O)Nc2ccc(Br)cc2F)c1	8.4%	.	.	.	.	.
COc1cc(C(=O)Nc2cc(C)c(O)c(-c3nc4ccccc4s3)c2)cc(OC)c1OC	.	.	-10.8%	.	13.5%	.
CCCCOc1cccc(C(=O)Nc2ccc(S(=O)(=O)Nc3cc(C)on3)cc2)c1	4.1%	-7.2%	19µM*	.	.	-1.2%
SMILES	ELG1 genotoxic	NPC1 promoter act	FLuc modulator	Luc counter	SMN2 splice up	Rab9 prom act
c1ccc(CCSc2nccn2-c2ccccc2)cc1	?	2.82µM*	3.38µM*	-0.8%	20µM*	3.16µM*
Brc1cc(Br)c2nc(-c3cccs3)ccc2c1	11.2µM*	1.0%	9.53µM*	-5.7%	11.2µM*	?
O=C(CN1C(=O)COc2ccc(S(=O)(=O)N3CCCCCC3)cc21)NCCc1ccccc1	.	.	-11.6%	.	.	.
O=C(CN1C(=O)C2(SCC(=O)N2c2ccc(F)c(F)c2)c2ccccc21)NCCc1ccccc1 (stereo unspecified)	.	.	-3.6%	.	.	.
COc1cc(/C=C/C(=O)OCN2C(=O)c3ccccc3C2=O)ccc1OC(F)F	5.5%	-1.1%	1.5%	.	.	-2.5%
CCOC(=O)c1sc(NC(=O)c2cc(-c3ccc(F)cc3)on2)c(C(=O)OCC)c1C	.	.	2.0%	.	4.3%	.
O=C(Nc1ccccc1O)c1ccc(NS(=O)(=O)c2cccc3cccnc23)cc1	16.4µM*	2.6%	?	.	.	?
O=[N+]([O-])c1ccccc1-c1nc(-c2ccc(Br)o2)no1	?	3.16µM*	3.01µM*	-3.2%	17.1%[1.84 µM]	2.82µM*
O=C(/C=C/c1ccco1)Nc1nc(-c2ccccc2)cs1	13.5%	2.82µM*	4.78µM*	-2.4%	11.2µM*	2.51µM*
Cc1ccc(C(=O)N/N=C\c2ccccc2[N+](=O)[O-])cn1	9.0%	3.55µM*	12µM*	-8.0%	12.6µM*	2.82µM*
O=C(O)CC(NC(=O)c1sc2ccccc2c1Cl)c1ccc(OC2CCCC2)cc1 (stereo unspecified)	2.5%	-2.0%	15.1µM*	1.9%	-27.5%	8.5%
COc1cccc(-c2nnc(NC(C)=O)o2)c1	3.5%	-0.8%	-18.6%	.	.	5.3%
COc1ccc(/C(N)=N/OC(=O)c2cccc([N+](=O)[O-])c2)cc1OC	?	0.6%	?	19.9%	-13.2%	-1.5%
O=[N+]([O-])c1ccc(-c2cn3c(n2)CCC3)cc1	15.0%	?	23.9µM*	.	.	?
O=C(NCCC1=CCCCC1)c1ccc2c(=O)n3nc(Nc4ccccc4)sc3nc2c1	.	.	0.8%	.	.	.
COCCOC(=O)C1=C(C)NC(C)=C(C(=O)OC/C=C/c2ccccc2)C1c1cccc([N+](=O)[O-])c1 (stereo unspecified)	.	-23.0%[46.1 µM]	.	.	.	-14.6%[46.1 µM]
CCCCc1nn2c(C)c(-c3ccc(OCC)cc3)nc2s1	.	.	?	.	11.5%	.
COc1cc(-c2csc(N3CCOCC3)n2)cc(OC)c1OC	6.5%	1.1%	-10.1%	-1.6%	9.1%	-1.2%
CCOc1ccc2nc(SCc3ccc(OC)cc3)sc2c1	0.5%	5.7%	13.5µM*	2.9%	-20.7%	7.7%
COC(=O)c1cc(-c2ccc(OC)cc2)on1	0.9%	-0.7%	8.49µM*	-6.2%	.	-6.5%
Cc1ccccc1NC(=O)CSc1nc2c(oc3ccccc32)c(=O)n1Cc1ccco1	.	.	-6.6%	.	-3.0%	.
O=C1NN(c2cccc(Br)c2)C(=O)/C1=C\c1ccc(O)cc1	-0.1%	0.8%	15.1µM*	.	.	-2.0%[1.84 µM]
COc1ccc(-c2nc(CN3CCC(C(=O)NCCCOC(C)C)CC3)c(C)o2)cc1OC	.	.	1.1%	.	8.4%	.
CCCCSc1nnc2n(-c3cccc(C)c3)c(=O)c3c4c(sc3n12)CCCC4	.	.	-5.3%	.	8.8%	.
COc1ccc(/C=C/C2=NC(=C\N(C)C)/C(=O)O2)cc1	?	?	21.3µM*	-0.9%	22.7%	?
